{"source": "PubChem BioAssay (NCI)", "note": "This is part of a sample that, as a whole, favours compounds with a hit. Of some 83,000 tested, about 20% had one in any assay.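 Activity criterion: percent growth below 10, measured after cells in 96-well plates were exposed to a single compound concentration for 48 hours.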 Activity calls are given as the source filed them."}
{"system": "K-562 leukemia", "assay": "NCI-60 one-dose screen, 48 h (100 = growth as untreated, 0 = no growth, -100 = all killed)", "conditions": "10 µM unless noted"}
{"compound": "CCC(CC)N1C(=O)/C(=c2\\sc3n(c2=O)NC2C(N=3)N(CC)C(=O)N2CC)c2ccccc21", "note": "(stereo not drawn)", "growth": "26% (inactive)"}
{"compound": "CN1CCN(c2ccc(/C=N/Nc3nc4ccccc4c(=O)n3-c3ccccc3)cc2)CC1", "growth": "103% (inactive)"}
{"compound": "CC1=NC2=NC(=O)/C(=C3/N=C(C)C=C(c4ccccc4)N3N)NN2C(c2ccccc2)=C1", "growth": "101% (inactive)"}
{"compound": "Nc1ncc(-c2ccc3ncnc(N4CCc5cc(F)c(F)cc54)c3c2)cn1", "growth": "48.7% (inactive)"}
{"compound": "COc1ccc(Oc2ccc(/C=N/NC(=O)CSc3nc4ccccc4c(=O)n3-c3ccc(Cl)cc3)cc2)cc1", "growth": "58.4% (inactive)"}
{"compound": "COc1ccc2c(c1)Oc1nc(N)c(C#N)c(N)c1C2Sc1ccc(C)cc1", "note": "(stereo not drawn)", "growth": "4.37% (active)"}
{"compound": "CC(=O)C1=C(C)NC(NN)=NC1c1cccc(Cl)c1", "note": "(stereo not drawn)", "growth": "100% (inactive)"}
{"compound": "O=C(NNc1nc2cc(F)ccc2n2c(CO)ccc12)c1cnccn1", "growth": "8.85% (active)"}
{"compound": "NC(N)=Nc1ccc(Oc2cccc(NC(N)=Nc3ccc(Br)cc3)c2)cn1", "growth": "52.4% (inactive)"}
{"compound": "CCOC(=O)C1=NNC(c2ccc(Cl)cc2)C1C(=O)N1C(=S)NC(=O)C1CC(C)C", "note": "(stereo not drawn)", "growth": "98.4% (inactive)"}
{"compound": "CC/C(=C/c1c(O)cccc1OC)c1ccc2c(OC)cccc2[o+]1", "growth": "96.6% (inactive)"}
{"compound": "Cn1ccnc1C(=O)/C=C/c1ccc(CNC(=O)c2ccc(Cl)cc2)cc1", "growth": "13.2% (inactive)"}
{"compound": "COc1c(N2CC3CCCNC3C2)c(F)cc2c(=O)c(C(=O)N/N=C/c3ccc(F)cc3)cn(C3CC3)c12", "note": "(stereo not drawn)", "growth": "18.9% (inactive)"}
{"compound": "CN(C)CCNC(=O)c1ccc(-c2nc3ccc4[nH]ncc4c3c3c2CCC3)cc1", "growth": "11.3% (inactive)"}
{"compound": "C=C(C=O)[C@@H]1CC[C@]2(COC(C)=O)CC[C@]3(C)C(CC[C@@H]4[C@@]5(C)CC[C@H](OC(C)=O)C(C)(C)[C@@H]5CC[C@]43C)[C@@H]12", "note": "(stereo partly drawn)", "growth": "2.89% (active)"}
{"compound": "COc1c(N2CC3CCCNC3C2)c(F)cc2c(=O)c(C(=O)N/N=C/c3c[nH]c4ccccc34)cn(C3CC3)c12", "note": "(stereo not drawn)", "growth": "3.26% (active)"}
{"compound": "COc1cc(C2N=C(NNc3ccccc3)NC(C)=C2C(C)=O)ccc1O", "note": "(stereo not drawn)", "growth": "66.8% (inactive)"}
{"compound": "CCCCCc1ccc(S(=O)(=O)Nc2cccc(-c3csc(NC(=O)CNCCN(C)C)n3)c2)cc1", "growth": "9.48% (active)"}
{"compound": "CCCCCc1ccc(S(=O)(=O)Nc2cccc(-c3csc(NC(=O)CCCCCN4CCN(CCO)CC4)n3)c2)cc1", "growth": "-21.3% (active)"}
{"compound": "CS(=O)(=O)Nc1cc(-c2ccc3ncc(C#N)c(NCc4ccccc4O)c3c2)cnc1Cl", "growth": "22.3% (inactive)"}
{"compound": "CC(=O)N1C(=S)NC(=O)C1CC(C)C", "note": "(stereo not drawn)", "growth": "106% (inactive)"}
{"compound": "COc1cc(/C=C2\\C(=O)Nc3ccccc32)ccc1OCc1ccc(Cl)cc1", "growth": "98.5% (inactive)"}
{"compound": "COc1cc2oc(-c3cccc(NC(=O)c4cc(N)ccc4Cl)c3)cc(=O)c2c(OC)c1OC", "growth": "83.7% (inactive)"}
{"compound": "COc1ccc(Cn2cc3c(c2-c2cc(OC)c(OC)c(OC)c2)CCc2c(CN4CCCC4)noc2-3)cc1", "growth": "14% (inactive)"}
{"compound": "CCCCCc1ccc(S(=O)(=O)Nc2cccc(-c3csc(NCCN4CCN(C)CC4)n3)c2)cc1", "growth": "0.356% (active)"}
{"compound": "CCC1=Cc2cc(OC)ccc2OC12C=Cc1cc(OC)ccc1O2", "note": "(stereo not drawn)", "growth": "12.6% (inactive)"}
{"compound": "CCCCCc1ccc(S(=O)(=O)Nc2cccc(-c3csc(NC(=O)CCCCCN4CCN(C)CC4)n3)c2)cc1", "growth": "-35.7% (active)"}
{"compound": "N#Cc1cnc2ccc(-c3cnc4[nH]ncc4c3)cc2c1N1CCc2cc(F)c(Cl)cc21", "growth": "16.6% (inactive)"}
{"compound": "CC(C)C[C@@H]1N[C@@]2(C(=O)Nc3ccccc32)[C@@H](c2ccc(F)cc2)[C@@H]1C(=O)c1ccc(O)cc1", "growth": "89.7% (inactive)"}
{"compound": "O=C(NNc1nc2cc(F)cc(F)c2n2cccc12)c1cnccn1", "growth": "14.3% (inactive)"}
{"compound": "O=C(NNc1nc2cc(F)c(F)cc2n2cccc12)c1cnccn1", "growth": "15.5% (inactive)"}
{"compound": "O=C(CNc1nc(-c2cccc([N+](=O)[O-])c2)cs1)Nc1cccc([N+](=O)[O-])c1", "growth": "8.33% (active)"}
{"compound": "CC(Nc1c(C#N)cnc2ccc(-c3cnc(N)nc3)cc12)c1ccccc1", "note": "(stereo not drawn)", "growth": "22.5% (inactive)"}
{"compound": "C=CCn1c(SCC(=O)Nc2ccc(C(=O)/C=C/c3ccc(Cl)cc3)cc2)nnc1-c1c[nH]c2ccccc12", "growth": "50.7% (inactive)"}
{"compound": "CCCCCc1ccc(S(=O)(=O)Nc2cccc(-c3csc(NC(=O)CN4CCN(C)CC4)n3)c2)cc1", "growth": "7.06% (active)"}
{"compound": "O=C(NCc1ncc[nH]1)c1ccc(-c2nc3ccc4[nH]ncc4c3c3c2CCCC3)cc1", "growth": "14.7% (inactive)"}
{"compound": "Cc1c(Cl)cccc1S(=O)(=O)Nc1ccc2c(c1)C(=O)N(C1CCC(=O)NC1=O)C2=O", "note": "(stereo not drawn)", "growth": "101% (inactive)"}
{"compound": "COC(=O)C1(C)CCC[C@]2(C)[C@H]3C[C@H]4C(C(C)C)=C[C@]3(CC[C@@H]12)[C@H]1[C@@H]4[C@@H](OC(=O)c2ccco2)CC[C@@H]1OC(=O)c1ccco1", "note": "(stereo partly drawn)", "growth": "104% (inactive)"}
